Reference: PubChem BioAssay (NCI)
About 79,000 compounds went through this panel and 15% of them were active in at least one assay; those are over-represented in the sample as a whole. Active and inactive are the calls of the source. Rule as the data show it: active = growth inhibition above about 70%; inactive = the rest.

Experiments:
[1] = NCI Yeast Anticancer Drug Screen. Data for the rad52 strain (AID 147);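 also: 0% = growth of vehicle-treated control cultures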; settings: S. cerevisiae rad52 mutant growth inhibition, stronger effect = higher value
Procedure, shortened: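 Screen used a yeast mutant impaired in DNA repair. After compound exposure, growth was measured. Values reflect inhibition compared with vehicle-treated cells.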

[2] = NCI Yeast Anticancer Drug Screen. Data for the wt1 strain (AID 149);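 also: 0% = growth of vehicle-treated wt1 cultures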; settings: S. cerevisiae wt1 strain (SPY 50644) growth inhibition, stronger effect = higher value
Procedure, shortened: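 Readout: yeast growth inhibition, normalised to vehicle controls, in the wt1 strain exposed to test compounds.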

[3] = NCI Yeast Anticancer Drug Screen. Data for the rad50EPP+ strain (AID 151);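 also: 0% = growth of vehicle-treated control cultures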; settings: S. cerevisiae rad50 mutant strain, stronger effect = higher value
Procedure, shortened: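 Exposing the rad50EPP+ strain to each compound, growth was compared with vehicle-only cultures to give inhibition.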

[4] = NCI Yeast Anticancer Drug Screen. Data for the mgt1 strain (AID 153); settings: S. cerevisiae mgt1 mutant growth inhibition, stronger effect = higher value
Procedure, shortened: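 Genetically defined yeast (mgt1) treated with compound; inhibition of growth expressed against vehicle-treated controls.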

[5] = NCI Yeast Anticancer Drug Screen. Data for the rad50 strain (AID 155);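 also: 0% = growth of vehicle-only cultures of the same strain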; settings: S. cerevisiae rad50 strain growth inhibition, stronger effect = higher value
Procedure, shortened: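 Compounds were tested on a yeast strain with an engineered DNA damage repair alteration; the reported value is growth inhibition normalised to vehicle treatment.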

[6] = NCI Yeast Anticancer Drug Screen. Data for the mec2-1 strain (AID 157); settings: S. cerevisiae mec2-1 strain, stronger effect = higher value
Procedure, shortened: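 Readout is yeast growth inhibition, normalised to vehicle-treated controls, in the mec2-1 strain exposed to compound.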

[7] = NCI Yeast Anticancer Drug Screen. Data for the rad14 strain (AID 159);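 also: 0% = growth of vehicle-treated control cultures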; settings: S. cerevisiae rad14 strain growth inhibition, stronger effect = higher value
Procedure, shortened: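 Compound-treated yeast with a defined DNA-repair lesion; growth inhibition normalised to vehicle-treated cultures.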

[8] = NCI Yeast Anticancer Drug Screen. Data for the sgs1 mgt1 strain (AID 161);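 also: 0% = growth of cultures given vehicle only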; settings: S. cerevisiae sgs1 mgt1 strain, stronger effect = higher value
Procedure, shortened: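 Yeast cells carrying a defined DNA-repair defect were exposed to test compounds. Growth inhibition was measured relative to vehicle-treated controls.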

[9] = NCI Yeast Anticancer Drug Screen. Data for the CLN2oe strain (AID 163);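 also: 0% = growth of vehicle-only control cultures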; settings: S. cerevisiae CLN2oe strain, stronger effect = higher value
Procedure, shortened: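 Values reflect how much compound exposure reduced yeast growth, referenced to vehicle-exposed cells. Assay organism is a strain with a defined genetic change affecting cell-cycle control.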

[10] = NCI Yeast Anticancer Drug Screen. Data for the cln2 rad14 strain (AID 165);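 also: 0% = growth equal to vehicle treated cultures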; settings: S. cerevisiae cln2 rad14 strain, stronger effect = higher value
Procedure, shortened: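 Relative to vehicle controls, growth inhibition of compound-treated cln2 rad14 yeast was recorded.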

[11] = NCI Yeast Anticancer Drug Screen. Data for the bub3 strain (AID 167); settings: S. cerevisiae bub3 mutant strain, stronger effect = higher value
Procedure, shortened: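 Growth of a checkpoint-deficient yeast mutant is measured after compound exposure. Values represent inhibition relative to vehicle.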

[12] = NCI Yeast Anticancer Drug Screen. Data for the wt2 strain (AID 169);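 also: 0% = growth of vehicle-treated yeast cultures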; settings: S. cerevisiae wt2 strain growth inhibition, stronger effect = higher value
Procedure, shortened: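 Values express reduction in yeast growth under compound treatment, referenced to vehicle-treated cells.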

[13] = NCI Yeast Anticancer Drug Screen. Data for the mlh1 strain (AID 171);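 also: 0% = growth of vehicle-treated control cultures of the same strain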; settings: S. cerevisiae mlh1 strain growth inhibition, stronger effect = higher value
Procedure, shortened: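 Steps: expose the defined-mutant yeast strain to compound; expose a parallel culture to vehicle; measure growth; express compound effect as inhibition relative to the vehicle culture.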

[14] = NCI Yeast Anticancer Drug Screen. Data for the sgs1 strain (AID 173);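 also: 0% = growth of vehicle-only control cultures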; settings: S. cerevisiae sgs1 mutant, stronger effect = higher value
Procedure, shortened: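 Treat defined-mutant yeast with compound; measure growth; calculate inhibition relative to vehicle-treated cells.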

[15] = NCI Yeast Anticancer Drug Screen. Data for the mlh1 rad18 strain (AID 175); settings: S. cerevisiae mlh1 rad18 strain growth inhibition, stronger effect = higher value
Procedure, shortened: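 Test agents were incubated with a yeast strain of defined genotype (DNA damage repair defect). Inhibition of growth was derived by comparison with vehicle-exposed cultures.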

[16] = NCI Yeast Anticancer Drug Screen. Data for the rad18 strain (AID 177); settings: S. cerevisiae rad18 mutant growth inhibition, stronger effect = higher value
Procedure, shortened: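 A genetically defined yeast mutant impaired in DNA damage repair was treated with test compounds, then its growth was measured against cultures receiving vehicle alone.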

[17] = at 5.0 µM (retest, dose inferred, filed as 0.5)
[18] = at 50.0 µM (retest, dose inferred, filed as 5.0)

Measured: growth inhibition

CC(/C=C/c1ccccc1)=N\NC(N)=S
inactive: [1]; at 1.2 µM 4% | [1]; at 3.7 µM 16% | [1]; at 11.0 µM 16% | [1]; at 33.0 µM 24% | [2]; at 1.2 µM -8% | [2]; at 3.7 µM -5% | [2]; at 11.0 µM 6% | [2]; at 33.0 µM 17% | [2]; at 100.0 µM 35% | [3]; at 1.2 µM -5% | [3]; at 3.7 µM 6% | [3]; at 11.0 µM 0% | [3]; at 33.0 µM -3% | [3]; at 100.0 µM 48% | [4]; at 1.2 µM 9% | [4]; at 3.7 µM 13% | [4]; at 11.0 µM 10% | [4]; at 33.0 µM 29% | [4]; at 100.0 µM 52% | [5]; at 1.2 µM 14% | [5]; at 3.7 µM 10% | [5]; [17] 24% | [5]; at 11.0 µM 7% | [5]; [18] 60% | [5]; at 50.0 µM 33.7% | [6]; at 1.2 µM -2% | [6]; at 3.7 µM 5% | [6]; [17] 15% | [6]; at 11.0 µM -6% | [6]; at 33.0 µM 4% | [6]; [18] 35% | [6]; at 50.0 µM 62.5% | [6]; at 100.0 µM 59% | [7]; at 1.2 µM -8% | [7]; at 3.7 µM 2% | [7]; at 11.0 µM -17% | [7]; at 33.0 µM -15% | [7]; at 100.0 µM 45% | [8]; [17] 58% | [9]; at 1.2 µM 7% | [9]; at 3.7 µM 20% | [9]; at 11.0 µM 16% | [9]; at 33.0 µM 25% | [9]; at 100.0 µM 46% | [10]; [17] -5% | [10]; [18] 15% | [11]; at 1.2 µM 9% | [11]; at 3.7 µM -8% | [11]; [17] 18% | [11]; at 11.0 µM -2% | [11]; at 33.0 µM -8% | [11]; [18] 44% | [11]; at 100.0 µM 13% | [12]; at 1.2 µM -46% | [12]; at 3.7 µM -38% | [12]; at 11.0 µM -43% | [12]; at 33.0 µM -9% | [12]; at 100.0 µM 65% | [13]; at 1.2 µM 5% | [13]; at 3.7 µM 19% | [13]; at 11.0 µM 20% | [13]; at 33.0 µM 37% | [13]; at 100.0 µM 58% | [14]; at 1.2 µM -3% | [14]; at 3.7 µM 9% | [14]; at 11.0 µM 13% | [14]; at 33.0 µM 30% | [14]; at 100.0 µM 68% | [15]; [17] 49% | [15]; at 50.0 µM 58.8% | [16]; at 1.2 µM 9% | [16]; at 3.7 µM 11% | [16]; at 11.0 µM 33% | [16]; at 33.0 µM 67%
active: [1]; at 100.0 µM 72% | [5]; at 33.0 µM 93% | [5]; at 100.0 µM 97% | [8]; [18] 87% | [8]; at 50.0 µM 86.1% | [10]; at 50.0 µM 83% | [11]; at 50.0 µM 83.5% | [15]; [18] 77% | [16]; at 100.0 µM 94%

Cc1nc(-c2cc3cc([N+](=O)[O-])ccc3oc2=O)cs1
inactive: [1]; at 1.2 µM 13% | [1]; at 3.7 µM 39% | [1]; at 11.0 µM 47% | [1]; at 33.0 µM 65% | [2]; at 1.2 µM -5% | [2]; at 3.7 µM 5% | [2]; at 11.0 µM 11% | [2]; at 33.0 µM 25% | [3]; at 1.2 µM -7% | [3]; at 3.7 µM 26% | [3]; at 11.0 µM 57% | [4]; at 1.2 µM -1% | [4]; at 3.7 µM 6% | [4]; at 11.0 µM 5% | [4]; at 33.0 µM 25% | [5]; at 1.2 µM 20% | [5]; at 3.7 µM 17% | [5]; [17] 17% | [5]; at 11.0 µM 23% | [5]; at 33.0 µM 42% | [6]; at 1.2 µM -15% | [6]; at 3.7 µM -3% | [6]; [17] 18% | [6]; at 11.0 µM 3% | [6]; at 33.0 µM 16% | [7]; at 1.2 µM -1% | [7]; at 3.7 µM 6% | [7]; at 11.0 µM 13% | [7]; at 33.0 µM 25% | [8]; [17] 13% | [8]; [18] 46% | [9]; at 1.2 µM -22% | [9]; at 3.7 µM 3% | [9]; at 11.0 µM 8% | [9]; at 33.0 µM 20% | [10]; [17] 2% | [10]; [18] 13% | [10]; at 50.0 µM 59.4% | [11]; at 1.2 µM -15% | [11]; at 3.7 µM -2% | [11]; [17] -15% | [11]; at 11.0 µM -1% | [11]; at 33.0 µM 3% | [11]; [18] 60% | [12]; at 1.2 µM -42% | [12]; at 3.7 µM -24% | [12]; at 11.0 µM -11% | [12]; at 33.0 µM 28% | [13]; at 1.2 µM -2% | [13]; at 3.7 µM -12% | [13]; at 11.0 µM 10% | [13]; at 33.0 µM 34% | [14]; at 1.2 µM 5% | [14]; at 3.7 µM 31% | [14]; at 11.0 µM 42% | [14]; at 33.0 µM 62% | [15]; [17] 16% | [15]; at 50.0 µM 14.9%
active: [1]; at 100.0 µM 97% | [2]; at 100.0 µM 92% | [3]; at 33.0 µM 81% | [3]; at 100.0 µM 99% | [4]; at 100.0 µM 89% | [5]; [18] 84% | [5]; at 50.0 µM 89.9% | [5]; at 100.0 µM 94% | [6]; [18] 100% | [6]; at 50.0 µM 94.2% | [6]; at 100.0 µM 94% | [7]; at 100.0 µM 96% | [8]; at 50.0 µM 89.3% | [9]; at 100.0 µM 81% | [11]; at 50.0 µM 89.4% | [11]; at 100.0 µM 92% | [12]; at 100.0 µM 99% | [13]; at 100.0 µM 98% | [14]; at 100.0 µM 99% | [15]; [18] 91%
